BAZ2B block: qHTS Assay for Inhibitors of BAZ2B; Bromodomain adjacent to zinc finger domain protein 2B (Homo sapiens), Q9UIF8; AlphaScreen BAZ2B-H3K14Ac peptide displacement; Potency, µM (doses to about 114 µM), actives largely listed as inhibitors; hit rate 4.4% among 360,000; AID 504333, 2011; further: nearly all actives have a fitted effect of over 60% in size
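Protein-peptide AlphaScreen: BAZ2B 50 nM, b-H3K14Ac 50 nM, 1x PBS pH 7.4 + 0.01% Tween-20. Preincubation 30 min RT; cpd 30 min RT (top 110 uM); beads 20 min RT, light-protected.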
PI5P4Ka inh: qHTS for Inhibitors of phosphatidylinositol 5-phosphate 4-kinase (PI5P4K); PI5P4Kalpha enzyme, ADP-Glo luminescence, 60 min; hits give low values; max response, %; hit rate 1.2% among 330,000; Phosphatidylinositol 5-phosphate 4-kinase type-2 alpha (Homo sapiens), P48426; AID 652105, 2013; active means max response of -50% or lower; inconclusive means between -30% and -50%; inactive means -30% or higher; further: value at the top dose of about 77 µM
Target sequence (P48426 whole entry, looked up): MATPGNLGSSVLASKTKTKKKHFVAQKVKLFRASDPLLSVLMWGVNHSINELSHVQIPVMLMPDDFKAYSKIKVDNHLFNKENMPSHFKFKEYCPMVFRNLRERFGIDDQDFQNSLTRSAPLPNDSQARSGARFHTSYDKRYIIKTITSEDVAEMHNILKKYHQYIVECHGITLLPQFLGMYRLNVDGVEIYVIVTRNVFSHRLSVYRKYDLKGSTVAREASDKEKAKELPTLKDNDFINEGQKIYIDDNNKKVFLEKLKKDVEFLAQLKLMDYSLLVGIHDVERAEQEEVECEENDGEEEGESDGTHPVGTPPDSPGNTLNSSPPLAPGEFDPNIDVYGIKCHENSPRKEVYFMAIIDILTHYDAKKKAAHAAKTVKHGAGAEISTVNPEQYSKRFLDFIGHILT
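PI5P4Kalpha ADP-Glo assay; 5 microM ATP final; 60 min RT reaction; HEPES pH 7.4/EGTA/CHAPS, 5% DMSO; controls lacking substrate or enzyme; luminescent end-point.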
L3MBTL1 block: qHTS Assay for the Inhibitors of L3MBTL1; hit rate 0.66% among 230,000; AlphaScreen L3MBTL1–H3K9me1 peptide binding; AID 485360, 2010; Lethal(3)malignant brain tumor-like protein 1 (Homo sapiens), Q9Y468; Potency, µM (top dose mostly 57.1 µM), most hits filed as inhibitors; further: nearly all actives have a fitted effect of over 60% in size
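Displacement of a biotinylated histone H3(1-15) peptide monomethylated at Lys9 (75 nM) from L3MBTL1 (50 nM) was measured by AlphaScreen after a 30 min room-temperature compound incubation; cefsulodin titration served as intraplate control.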
JMJD2A Tudor inh: qHTS Assay for Inhibitors of JMJD2A-Tudor Domain; Lysine-specific demethylase 4A (Homo sapiens), O75164; AlphaScreen JMJD2A-Tudor / H3K4me3 peptide binding; Potency, µM (series often up to 114 µM), usual class: inhibitors; hit rate 4.4% among 390,000; AID 504339, 2011; further: nearly all actives have a fitted effect of over 50% in size
G9a block: qHTS Assay for Inhibitors of Histone Lysine Methyltransferase G9a; Potency, µM (titrated, usually from 102 µM), usual class: inhibitors; Histone-lysine N-methyltransferase EHMT2 (Homo sapiens), Q96KQ7; G9a H3K9 monomethylation, AlphaScreen, 2 h; hit rate 8.8% among 350,000; further: nearly all actives have a fitted effect of over 75% in size
Target sequence (Q96KQ7 913-1193 limits assumed): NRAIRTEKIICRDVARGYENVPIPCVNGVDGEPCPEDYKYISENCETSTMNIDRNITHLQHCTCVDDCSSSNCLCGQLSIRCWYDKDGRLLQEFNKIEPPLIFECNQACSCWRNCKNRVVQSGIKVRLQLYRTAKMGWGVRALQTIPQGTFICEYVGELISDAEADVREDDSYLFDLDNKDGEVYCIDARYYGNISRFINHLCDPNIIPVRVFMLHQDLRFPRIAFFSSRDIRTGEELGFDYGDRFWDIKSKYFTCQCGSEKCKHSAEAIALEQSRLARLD
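Compounds were preincubated with 20 nM G9a for 15 min, after which biotinylated H3K9 peptide (500 nM) and SAM (20 uM) started a 2 h room-temperature reaction. Monomethylated product was quantified by antibody-based AlphaScreen chemiluminescence.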
HP1b chromo inh: HTS for Inhibitors of HP1-beta Chromodomain Interactions with Methylated Histone Tails | Potency, µM (doses to about 114 µM), actives largely listed as inhibitors | hit rate 0.56% among 390,000 | AlphaScreen HP1-beta / biotin-H3K9me3 peptide binding; further: nearly all actives have a fitted effect of over 70% in size
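Compound inhibition of the preformed complex between 50 nM HP1-beta and 50 nM biotinylated H3K9me3 peptide was read by AlphaScreen. Buffer was PBS pH 7.4 with 0.01% Tween-20. Incubations ran 30 min at room temperature, with 10 ug/mL donor/acceptor beads.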
A number is an active result; n = inactive; u = inconclusive; x = not tested or not shown; ! = a repeat was not active; [ ] = another dose, or the depositor's remark. An excerpt weighted towards active compounds, which were near 11% of everything screened. Unless noted, the call rests on the fitted dose curve; in most records, active means well fitted inhibition curve with a large enough effect; inconclusive means small, poorly fitted or top-dose-only effect; inactive means no such curve, though single readings can be large or run the other way.

SMILES	BAZ2B block	PI5P4Ka inh	L3MBTL1 block	JMJD2A Tudor inh	G9a block	HP1b chromo inh
C/C=C/c1cc(CN2CCN(c3ccc(OC)cc3)CC2)c(O)c(OC)c1	28.2µM	n	n	44.7µM	35.5µM	44.7µM
CCOC(=O)Cc1csc(NC(=O)CCC(=O)O)n1	n	n	n	n	x	n
O=C(COCc1cc(-c2cccs2)on1)NCc1ccc(F)cc1	n	x	x	n	n	n
CC(C)n1c(=S)[nH]c2scc(-c3cccs3)c2c1=O	50.1µM	-82.3	n	u	28.2µM	n
COc1c(F)c(F)c(C(=O)Nc2ccccc2N2CCN(C(=O)C(C)C)CC2)c(F)c1F	n	n	n	n	n[12.7 µM]	n
CCC(=O)Nc1ccccc1-c1nc2ccccc2n(Cc2cccc(Br)c2)c1=O	n	x	x	n	n	n
CCOC(=O)C1CCN(C(=O)CN2C(=O)COc3ccc(C(C)(C)C)cc32)CC1	n	n	x	79µM	n	n
O=C(CN(Cc1ccccc1)C1=NCCS1)c1ccc(Cl)cc1	n	n	n	n	44.7µM	n
Cc1ccc(N2C(=O)c3ccccc3C2C(=O)c2ccc(C)c(C)c2O)cc1 (stereo unspecified)	n	n	n	50µM	x	u
Cc1ccc2nc(-c3cc(NC(=O)COc4ccc(C)c(C)c4)ccc3Cl)oc2c1	n	x	x	n	n	n
COc1cc(NC(=O)C(OC(=O)CNC(=O)c2ccccc2)c2ccccc2)c(OC)cc1Cl (stereo unspecified)	x	x	x	n	x	x
Cn1c(CC(=O)Nc2ccc(Cl)c(Cl)c2)n[nH]c1=S	n	n	n	n	14.1µM	n
CCCCc1cn([C@@H](CCCCN)C(=O)N2CCNCC2)nn1	u	n	n	56µM	n[12.7 µM]	n
COc1ccc(CNS(=O)(=O)c2ccc(N3CCCCS3(=O)=O)cc2)cc1	n	x	x	n	n	n
O=C(NCCN1CCCCC1)Nc1ccc([N+](=O)[O-])cc1	n	n	n	n	79.4µM	n
Cc1ccc(CC(=O)NNC(=O)c2ccncc2)cc1C	n	u	n	n	4.5µM	u
Cc1ccc(NC(=O)c2c(NC(=O)c3ccco3)sc3c2CCC(C(C)(C)C)C3)c(C)c1 (stereo unspecified)	n	x	x	n	n	n
Cc1oc2c(cc(NS(=O)(=O)c3ccc(C(C)C)cc3)c3ccccc32)c1C(=O)O	50.1µM!	n	x	u	50.1µM!	n
Cc1nc2ccccc2cc1C(=O)NCc1ccc(F)cc1	n	n	n	n	n[0.0925 µM]	n
Oc1ccc2ccccc2c1C=NCc1cn2ccsc2n1	n	x	n	u	8.9µM	n
CC(C)C(=O)Nc1ccc2nn(-c3ccc(F)cc3)nc2c1	n	n	n	n	u	n
C=Cc1ccc(Cn2c(=O)n(-c3cccc(C)c3)c(=O)c3c2c2cc(C)ccc2n3C)cc1	n	x	x	n	n	n
O=[N+]([O-])c1ccc(C(c2sc3nc(-c4ccco4)nn3c2O)N2CCN(c3cccc(Cl)c3)CC2)cc1 (stereo unspecified)	u	x	x	u	13µM	n
COc1ccc(-c2ccc(NS(=O)(=O)c3ccccc3Cl)cc2)nn1	n	x	x	n	n	n
COc1ccccc1C(CCNCc1ccccc1)c1ccc(OC(C)C)cc1 (stereo unspecified)	n	n	x	n	n[2.33 µM]	n
SMILES	BAZ2B block	PI5P4Ka inh	L3MBTL1 block	JMJD2A Tudor inh	G9a block	HP1b chromo inh
FC(F)(F)c1ccccc1NC(=S)N1CCc2ccccc2C1	n	n	n	n	n	n
CC(C)c1ccc(S(=O)(=O)N2CCN(CC(=O)Nc3ccccc3C(F)(F)F)CC2)cc1	n	x	x	n	n	n
COc1cc(NC(=S)NCc2ccc(S(N)(=O)=O)cc2)c(OC)cc1Cl	u	n	n	n	35.5µM	u
O=C(NCCc1csc(-c2ccc(F)cc2)n1)C(=O)Nc1ccc(Cl)cc1	n	x	x	n	n	n
CN(C(=O)CC1C(=O)NCCN1Cc1ccc(F)c(F)c1)C1CCCCC1 (stereo unspecified)	n	n	x	n	45µM	n
N#C/C(=C/c1ccco1)c1nc2ccccc2s1	n	n	n	n	u	n
CCOC(=O)c1ccc(NC(=O)c2nccnc2C(=O)O)cc1	u	n	n	39.8µM	28.2µM	n
Cc1c(NC(=O)c2ccc(-c3ccccc3)cc2)cccc1C(=O)O	n	n	n	n	n	n
Cc1ccccc1S(=O)(=O)Nc1nc2ccccc2nc1N1CCOCC1	56µM	n	x	n	n[12.7 µM]	n
Cc1cccc(OCc2cc(=O)n3c4c(sc3n2)CCCC4)c1C	n	x	x	n	n	n
C=CCSc1nnc(C)c(/C=C/Nc2ccc(Cl)cc2)n1	n	u	n	40µM	u	n
CS(=O)(=O)N1CCC2(CCCN(c3cccc(-c4ccccc4)c3)C2)CC1	x	x	x	x	n[12.7 µM]	x
COc1cccc(C2c3c(ncn(CCCN4CCOCC4)c3=N)Oc3ccc4ccccc4c32)c1 (stereo unspecified)	x	x	x	28.2µM	x	x
O=C(Oc1ccc(Br)cc1C(=S)N1CCOCC1)c1ccc([N+](=O)[O-])cc1[N+](=O)[O-]	u	n	x	u	8.9µM	u
Cc1cccc2sc(NC(=O)CSCc3ccccc3)nc12	n	x	x	n	n[12.7 µM]	n
COc1ccccc1NC(=O)CN1C(=O)c2cccc3cccc1c23	n	x	x	n	n	n
CCC(=O)NC(NC(=S)Nc1ccc(S(N)(=O)=O)cc1)C(Cl)(Cl)Cl (stereo unspecified)	n	n	n	n	8.9µM	n
COC(=O)c1ccc(NC(=O)CN2C(=O)CSC2=O)cc1	n	x	x	n	n[12.7 µM]	n
Fc1ccc(CSc2nnc(-c3cnccn3)n2Cc2ccco2)cc1	n	x	x	n	n[12.7 µM]	n
CSc1nc(-c2ccco2)nn1C(=O)c1cccs1	n	n	x	n	n	n
Cc1cc(NS(=O)(=O)c2ccc(NC(=O)CN3C(=O)NC(C)(c4ccccc4)C3=O)cc2)nc(C)n1 (stereo unspecified)	n	n	n	n	14.1µM	n
O=C(N/N=C/c1cc(Cl)ccc1O)c1cccnc1	7.9µM	n	n	45µM	x	n
CCOC(=O)C1CCCN(C(=O)c2sc3nc(-c4ccc(OC)cc4)cn3c2C)C1 (stereo unspecified)	u	n	n	n	39.8µM	n
CCC(C)NC(=S)N1CCN(Cc2ccccc2)CC1 (stereo unspecified)	n	n	n	u	n	79µM

Source: PubChem BioAssay (National Center for Advancing Translational Sciences (NCATS))
